Screening data as filed in PubChem BioAssay.
Hits are enriched below; roughly 2.4% of the tested compounds scored in any of these assays.
POLI inh = DNA polymerase iota (human) inhibition; Q9UNA4; Pol iota fluorescent replication assay, 10 min; Potency, µM (highest dose often 115 µM), hits mostly inhibitors; 390,000 compounds, 1% hits; AID 588590
Target sequence (Q9UNA4 whole entry, looked up): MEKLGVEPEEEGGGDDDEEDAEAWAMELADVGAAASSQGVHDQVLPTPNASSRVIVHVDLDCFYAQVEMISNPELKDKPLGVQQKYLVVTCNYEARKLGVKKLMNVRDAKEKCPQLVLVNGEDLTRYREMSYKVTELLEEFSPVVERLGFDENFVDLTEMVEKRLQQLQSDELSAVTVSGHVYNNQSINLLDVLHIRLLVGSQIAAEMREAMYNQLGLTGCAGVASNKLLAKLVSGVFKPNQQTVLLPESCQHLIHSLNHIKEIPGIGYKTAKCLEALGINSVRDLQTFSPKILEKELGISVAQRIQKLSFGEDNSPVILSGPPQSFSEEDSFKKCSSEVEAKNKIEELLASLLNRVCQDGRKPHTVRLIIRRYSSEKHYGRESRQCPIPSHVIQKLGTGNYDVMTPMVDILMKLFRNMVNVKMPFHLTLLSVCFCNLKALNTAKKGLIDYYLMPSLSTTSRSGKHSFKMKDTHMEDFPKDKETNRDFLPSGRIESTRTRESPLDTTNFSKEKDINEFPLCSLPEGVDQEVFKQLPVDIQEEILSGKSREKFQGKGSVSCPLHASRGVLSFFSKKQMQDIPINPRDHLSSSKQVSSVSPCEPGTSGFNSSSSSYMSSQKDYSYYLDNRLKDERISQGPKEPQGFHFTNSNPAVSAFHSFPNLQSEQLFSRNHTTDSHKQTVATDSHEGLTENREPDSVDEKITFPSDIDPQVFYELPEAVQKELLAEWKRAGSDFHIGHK
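Pol iota at 10 nM preincubated 15 min with compounds at room temperature; reaction started with fluorescent substrate, 50 nM final. Fluorescence read kinetically at 0 and 10 min; buffer-only wells as negative control.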
POLK inh = DNA polymerase kappa (human) inhibition; 400,000 compounds, 0.53% hits; AID 588579; Potency, µM (highest dose often 107 µM), hits mostly inhibitors; Q9UBT6; purified Pol kappa, fluorescent DNA synthesis assay, 10 min
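10 nM Pol kappa was preincubated with compounds for 15 min at room temperature. Reaction started with 50 nM (final) substrate. Fluorescence read kinetically at 0 and 10 min.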
POLB inh = DNA polymerase beta (human) inhibition | Potency, µM (highest dose often 114 µM), usual class: inhibitors | AID 485314 | Pol beta primer extension/strand displacement, fluorescence kinetic | P06746 | 340,000 compounds, 1.3% hits
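Values derive from four-parameter Hill fits of normalized kinetic data: reads at 0 and 10 min following addition of 50 nM substrate to 10 nM Pol beta preincubated 15 min with compound.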
L3MBTL1 inh = L3MBTL1 (human) inhibition. Q9Y468. AlphaScreen L3MBTL1–H3K9me1 peptide binding. Potency, µM (top dose mostly 57.1 µM), most hits filed as inhibitors. 230,000 compounds, 0.66% hits. AID 485360; also: nearly all actives have a fitted effect of over 60% in size
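AlphaScreen proximity signal between nickel-chelate acceptor and streptavidin donor beads (final 10 ug/mL) reports binding of 50 nM L3MBTL1 to 75 nM biotin-H3 K9me1 peptide; complex incubated with compounds 30 min at room temperature; cefsulodin titration as control.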
Pol eta inh = DNA polymerase eta (human) inhibition; AID 588591; Potency, µM (highest dose often 114 µM), most hits filed as inhibitors; recombinant Pol eta, fluorescent DNA replication assay; Q9Y253; 390,000 compounds, 1.2% hits
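Pol eta (10 nM) was preincubated with compounds for 15 min at room temperature, after which fluorescent replication substrate (50 nM final) was added to start the reaction. Fluorescence was read kinetically at 0 and 10 min.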
Each line names hits and unclear results; the compound was inactive in the other large screens; ! = not confirmed by another sample. Calls follow the shape of the dose curve; as a rule, active = well fitted curve in the direction sought with a large enough effect; inconclusive = small, poorly fitted or top-dose-only effect, or another doubt; inactive = no such curve, though single readings can be large; an effect the other way counts as inactive or inconclusive.

Cc1ccc(N2CC(C(=O)Nc3nnc(SCC(N)=O)s3)CC2=O)cc1 (configuration not stated)	none (no result: L3MBTL1 inh)
Cc1c(I)c(=O)n(-c2ccccc2)n1C	none (no result: POLI inh, POLB inh, L3MBTL1 inh, Pol eta inh)
Cc1ccccc1NS(=O)(=O)c1ccc2[nH]cc(C(=O)N(C)Cc3ccco3)c(=O)c2c1	POLI inh inconclusive, POLK inh inconclusive, POLB inh 20µM, L3MBTL1 inh inconclusive, Pol eta inh 8.9µM
N#C/C(=C/c1cn(Cc2ccc(F)cc2)c2ccccc12)C(=O)Nc1cccc(Cl)c1	POLI inh 56.2µM, POLK inh inconclusive (no result: L3MBTL1 inh)
CCOC(=O)c1ccc(NS(=O)(=O)c2ccc(SC)cc2)cc1	POLI inh 79µM (no result: L3MBTL1 inh)
CC1=C(C(=O)Nc2ccccc2)C(c2ccccn2)n2ncnc2N1 (configuration not stated)	none (no result: L3MBTL1 inh)
Oc1c(/C=N/c2ccccn2)sc2ccccc12	POLB inh 22µM
CCCCCCCCCCC/C=C\C(C)(C)/C=C\CCCC(=O)O	POLI inh 28µM, POLK inh 27µM!, POLB inh 32µM, Pol eta inh 28µM (no result: L3MBTL1 inh)
CCOc1cc(NC(=O)c2ccco2)c(OCC)cc1NC(=O)CCc1ccc(OC)cc1	none (no result: POLI inh, POLK inh, Pol eta inh)
O=C1C(O)=C(O)C(=O)c2ccccc21	POLI inh 7.9µM, Pol eta inh 32µM (no result: POLB inh, L3MBTL1 inh)
O=C(O)CCCNc1cc(N2CCC3(CC2)OCCO3)c2noc3c2c1C(=O)c1ccccc1-3	POLB inh 11.2µM, L3MBTL1 inh 10µM (no result: POLI inh, POLK inh, Pol eta inh)
O=C(N/N=C/c1cccnc1)c1ccc(O)cc1	none (no result: L3MBTL1 inh)
Cc1ccc(-c2nc3ccccc3[nH]2)cn1	none
O=C(O)C1C(c2ccccc2)C(C(=O)OCc2ccco2)C1c1ccccc1 (configuration not stated)	POLI inh inconclusive, POLB inh inconclusive, Pol eta inh 79.4µM
O=C(CCc1ccc(O)cc1)c1c(O)cc(O)cc1O	POLK inh inconclusive, POLB inh 7.1µM (no result: L3MBTL1 inh)
c1ccc(Cc2nnc3sc(-c4ccco4)nn23)cc1	POLI inh 39.8µM, POLK inh 79.4µM, Pol eta inh 25.1µM
CC(Sc1ccsc1[N+](=O)[O-])C(=O)NCc1ccco1 (configuration not stated)	POLI inh inconclusive, POLK inh inconclusive, POLB inh 22µM, Pol eta inh 40µM (no result: L3MBTL1 inh)
COc1ccc(NC(=O)NNC(=O)COc2ccc([N+](=O)[O-])c(C)c2)cc1OC	POLB inh 50µM (no result: L3MBTL1 inh)
CCn1c(C)nc2cc(C(=O)N/N=C/c3ccc(N4CCOCC4)cc3)ccc21	POLI inh inconclusive, POLB inh 22.4µM
O=C(NCc1ccccc1)c1ccc(OC2CSC2)cc1	none
Cc1nn(C)c(Cl)c1S(=O)(=O)N(Cc1ccco1)c1ncnc2nc[nH]c12	POLI inh inconclusive (no result: POLB inh, L3MBTL1 inh, Pol eta inh)
Cc1ccc(C2=NOC(=O)/C2=C\C=C\c2ccccc2)cc1	POLI inh inconclusive, POLB inh inconclusive, Pol eta inh 89.1µM
NN1C(=O)/C(=C\c2ccco2)SC1=S	POLI inh inconclusive, POLK inh inconclusive, POLB inh 7.9µM, L3MBTL1 inh 25µM
O=[N+]([O-])c1ccc(/C([O-])=C(/C(=S)NCc2ccco2)[n+]2ccccc2)cc1	POLB inh 20µM, L3MBTL1 inh inconclusive
CC(=C\c1ccco1)/C=C1/SC(=S)N(CC(=O)O)C1=O	POLI inh inconclusive, POLK inh inconclusive, POLB inh 20µM, L3MBTL1 inh 40µM, Pol eta inh 40µM
CCOC(=O)c1c(S(=O)(=O)NCC(=O)NCc2ccc(C)cc2)c(C)n(C)c1C	none (no result: L3MBTL1 inh)
CCOc1cc(CNc2cccc3ccccc23)cc(Br)c1OCC(=O)NC(C)(C)C	POLB inh 79µM (no result: L3MBTL1 inh)
CC(/C=C/c1ccco1)=N\NC(=O)COc1ccc(C)c(C)c1	none
CCS(=O)(=O)Nc1cc2c3c(c1)CCN3C(=O)CC2	POLI inh 25µM, POLK inh 79µM (no result: L3MBTL1 inh)
Cc1ccc(NC(=O)c2ccc(F)cc2)nc1	none
CC(=O)NC(=S)Nc1ccc(NC(=S)NC(=O)/C=C/c2ccco2)cc1	POLI inh 32µM, POLB inh inconclusive, Pol eta inh inconclusive (no result: L3MBTL1 inh)
CCc1ccc(CNC(=O)c2ccc3nc(C(C)C)oc3c2)cc1	none (no result: L3MBTL1 inh)
COc1ccc(S(=O)(=O)NC(C)C(=O)NCc2ccco2)cc1OC (configuration not stated)	none (no result: L3MBTL1 inh)
C=C(C)C1CC=C(C)/C(=N/NC(=O)CNc2ccc(OCC)cc2)C1 (configuration not stated)	POLI inh 89µM
O=C(O)CN1C(=O)/C(=C\c2cn(-c3ccccc3)nc2-c2ccccc2)SC1=S	POLI inh inconclusive, POLB inh inconclusive (no result: L3MBTL1 inh)
COC(=O)c1cc(COc2ccc3ccc(=O)oc3c2)c(C)o1	none
O=[N+]([O-])c1ccc(Cl)c(S(=O)(=O)Nc2ccc(S(=O)(=O)N3CCOCC3)cc2)c1	none (no result: L3MBTL1 inh)
CCOc1ccc(N2CSC3=C(C#N)C(c4ccco4)CC(=O)N3C2)cc1 (configuration not stated)	POLB inh 25µM (no result: L3MBTL1 inh)
Cc1cc(C)c(NC(=O)Cn2nnc(-c3nc(-c4ccncc4)no3)c2N)c(C)c1	none (no result: L3MBTL1 inh, Pol eta inh)
Cc1cccc(C)c1NC(=O)CN1C(=O)S/C(=C\c2cccn2C)C1=O	none
COc1ccc(/C=N/Nc2ncc(-c3ccccc3)cn2)c(OC)c1	POLI inh 25µM, POLB inh inconclusive
COc1cccc(NS(=O)(=O)c2ccc3[nH]cc(C(=O)NCCc4ccccc4)c(=O)c3c2)c1	POLI inh 79.4µM, POLB inh inconclusive (no result: L3MBTL1 inh)
CCCOc1ccc(C2C(=O)N(C3CCCCCC3)CC(=O)N2CCC2=CCCCC2)cc1OC (configuration not stated)	none (no result: L3MBTL1 inh)
O=C1c2ccccc2C(=O)c2[nH]c(=O)[nH]c21	POLI inh 14µM, POLK inh inconclusive, POLB inh 50µM, Pol eta inh 32µM (no result: L3MBTL1 inh)
Nc1cc([N+](=O)[O-])ccc1N1C(=O)CCCC1=O	POLI inh inconclusive, POLB inh 40µM
CCCCC/C=C\C/C=C\C/C=C\C/C=C\CCCCCC(=O)O	none (no result: POLI inh, POLB inh, L3MBTL1 inh, Pol eta inh)
Cc1ccnc(N/N=C/c2ccco2)n1	POLI inh inconclusive (no result: L3MBTL1 inh)
O=C(O)c1ccc(OC2CSC2)cc1	POLI inh inconclusive, Pol eta inh 20µM
